Records with an inconclusive call do not appear. A call without a number means that no potency is given here. Some structures have more than one record in an assay (separate samples or runs), and their calls can disagree. The source made the active and inactive calls. Unless noted, calls follow the shape of the dose curve; as a rule, active = well fitted curve in the direction sought with a large enough effect in the repeat runs; inconclusive = weak or mixed curves; inactive = no such curve, though single readings can be large; an effect the other way counts as inactive or inconclusive.
Legend:
[1] = qHTS assay to identify small molecule antagonists of the estrogen related receptor (ERR) signaling pathway from Tox21 library - cell viability counter screen (AID 1224834); also: nearly all actives have a fitted effect of over 30% in size
Procedure, shortened: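 Multiplexed viability counter screen in ERR cells: 17.5 h compound exposure at 37 C, CellTiter-Fluor added, 30 min at 37 C/5% CO2, fluorescence read.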

[2] = molecular target: Luciferin 4-monooxygenase (Photinus pyralis) (UniProt P08659); test: qHTS assay to identify small molecule inhibitors of firefly luciferase (AID 1224835); also: nearly all actives have a fitted effect of over 25% in size
Procedure, shortened: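 Biochemical qHTS: compounds run as interplate titrations against purified firefly enzyme, with D-luciferin and ATP each at its KM concentration. Light output recorded by CCD imaging.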

[3] = qHTS assay to identify small molecule agonists of the constitutive androstane receptor (CAR) signaling pathway - cell viability counter screen (AID 1224836); also: nearly all actives have a fitted effect of over 45% in size
Procedure, shortened: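 Double-stable HepG2 hepatoma cells (hCAR plus CYP2B6-2.2kb) are treated for 23 h at 37 C with test compounds in 15-point concentration series. PK11195 at 0.75 uM final is co-added. Cell viability is quantified by CellTiter-Fluor.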

[4] = qHTS assay to identify small molecule antagonists of the constitutive androstane receptor (CAR) signaling pathway - cell viability counter screen (AID 1224837); also: nearly all actives have a fitted effect of over 45% in size
Procedure, shortened: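 Read-out: CellTiter-Fluor fluorescence after 23 hr at 37 C/5% CO2. Cells: HepG2 double-stable for hCAR and CYP2B6-2.2kb. Compounds tested at 15 concentrations in the presence of CITCO, final concentration 50 nM.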

[5] = molecular target: Nuclear receptor subfamily 1 group I member 3 (Homo sapiens) (UniProt Q14994); test: qHTS assay to identify small molecule antagonists of the constitutive androstane receptor (CAR) signaling pathway (AID 1224838);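 also: HepG2 cells stably expressing hCAR with CYP2B6 luciferase reporter stimulated by CITCO; nearly all actives have a fitted effect of over 40% in size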
Procedure, shortened: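 Read-out: ONE-Glo luciferase luminescence after 30 min at room temperature. HepG2-CYP2B6-hCAR double-stable cells, compounds in 15-point titration plus 50 nM CITCO final, 24 h at 37 C/5% CO2.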

[6] = molecular target: Nuclear receptor subfamily 1 group I member 3 (Homo sapiens) (UniProt Q14994); test: qHTS assay to identify small molecule agonists of the constitutive androstane receptor (CAR) signaling pathway (AID 1224839);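 also: HepG2 cells stably carrying human CAR and a CYP2B6 luciferase reporter; nearly all actives have a fitted effect of over 15% in size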
Procedure, shortened: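 Readout: firefly luciferase luminescence via ONE-Glo. System: HepG2 double-stable for hCAR and CYP2B6-2.2kb. Conditions: 15-point compound titration, PK11195 at 0.75 uM final, 24 h incubation.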

[7] = qHTS assay to identify small molecule antagonists of the estrogen related receptor signaling pathway with the pleiotropic PPARgamma coactivator (PGC) from Tox21 10K library - cell viability counter screen (AID 1224840; active = well fitted cell-killing curve with a large enough effect in the repeat runs, not every such curve was filed as active; also: nearly all actives have a fitted effect of over 40% in size)
Procedure, shortened: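 Fluorescence read-out of CellTiter-Fluor viability reagent, added after cells had been exposed to compound in DMSO for 17.5 h at 37 C; 30 min development at 37 C/5% CO2. Cells: PGC/ERR line, 2,000/well.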

[8] = qHTS assay to identify small molecule antagonists of the estrogen related receptor signaling pathway with the pleiotropic PPARgamma coactivator (PGC) from Tox21 10K library (AID 1224841; call rule not given here; also: actives are mostly falling curves and most rising ones were filed inactive; nearly all actives have a fitted effect of over 50% in size; also: potency is read from the fitted curve at half-maximal effect)
Procedure, shortened: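 Luminescence read-out (One-Glo luciferase reagent, 30 min at room temperature) from PGC/ERR cells exposed to DMSO-dissolved test compounds for 18 h at 37 C; cells, 2,000 per well, had been preincubated 6 h before compound transfer.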

[9] = qHTS assay to identify small molecule agonists of the estrogen related receptor signaling pathway with the pleiotropic PPARgamma coactivator (PGC) from Tox21 10K library (AID 1224842); also: nearly all actives have a fitted effect of over 15% in size
Procedure, shortened: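 PGC/ERR reporter cell line, 2,000 cells per well, incubated 6 h at 37 C before 23 nL compound in DMSO was added. After 18 h at 37 C, One-Glo luminescence read following 30 min at room temperature.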

[10] = molecular target: Thyrotropin receptor (Homo sapiens) (UniProt P16473); test: qHTS assay to identify small molecule agonists of the thyroid stimulating hormone receptor (TSHR) signaling pathway (AID 1224843; calls by dose curve; also: nearly all actives have a fitted effect of over 45% in size)
Procedure, shortened: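 Agonist-mode screen: TSHR HEK293 cells received test chemicals for half an hour at room temperature, then HTRF cAMP detection reagents for one hour prior to fluorescence measurement. Each chemical ran as a 15-concentration series, triplicated.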

[11] = qHTS assay to identify small molecule agonists of H2AX (AID 1224845; active = well fitted activation curve with a large enough effect in the signal ratio in the repeat runs, not every such curve was filed as active; the % refers to the signal ratio)
Procedure, shortened: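 Wild-type CHO-K1 cells, plated overnight, exposed 3hr at 37C to 15 concentrations (0.76% DMSO final). Lysed, then HTRF anti-pH2AX (S139) cryptate and anti-H2AX-d2 antibodies, 24 hr room temperature; 665/620 nm emission read.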

[12] = qHTS assay to identify small molecule agonists of the hypoxia (HIF-1) signaling pathway (AID 1224846; active = well fitted activation curve with a large enough effect in the signal ratio in the repeat runs, not every such curve was filed as active; the % refers to the signal ratio)
Procedure, shortened: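 Beta-lactamase FRET read-out (CCF4-AM substrate) from ME-180 cells carrying an HRE-driven bla reporter, after 17 hrs compound exposure at 37C/5% CO2. Cells were seeded at 2,000 per well in 0.5% dialyzed FBS medium and preincubated 5 hrs.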

[13] = qHTS assay to identify small molecule agonists of H2AX - cell viability counter screen (AID 1224847; calls by dose curve; also: top concentration of the series differs between compounds; nearly all actives have a fitted effect of over 30% in size)
Procedure, shortened: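 For this counter screen, overnight-attached CHO-K1 cells received test compounds (15 concentrations, 0.76% DMSO final); 3 hr later at 37C, CellTiter-Glo reagent was added and luminescence recorded after 30 min at room temperature.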

[14] = qHTS assay to identify small molecule antagonists of the estrogen related receptor (ERR) signaling pathway from Tox21 library (AID 1224848); also: nearly all actives have a fitted effect of over 50% in size; also: potency is read from the fitted curve at half-maximal effect
Procedure, shortened: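 Quantitative high-throughput format: ERR reporter cells (2,000/well) pre-incubated 6 h, treated 18 h at 37 C with compounds in DMSO alongside positive and negative controls, then read by ONE-Glo luminescence.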

[15] = qHTS assay to identify small molecule agonists of the estrogen related receptor (ERR) signaling pathway from Tox21 library (AID 1224849; calls by dose curve; also: nearly all actives have a fitted effect of over 15% in size); conditions: ERR reporter cell line, ONE-Glo luciferase, 18 h
Procedure, shortened: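 Luminescence readout (ONE-Glo, 30 min RT) after 18 h compound exposure at 37 C of NTP-supplied ERR reporter cells; cells were plated 6 h before compound addition by pin tool.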

[16] = qHTS RealTime-Glo MT Cell Viability Assay in HepG2 cells - 24 hour (AID 1224867); also: nearly all actives have a fitted effect of over 50% in size
Procedure, shortened: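 Compound treatment began 5 h after plating HepG2 cells (600/well) with NanoLuc luciferase and prosubstrate. Plates stayed at 37 C for 40 h; luminescence was captured at six time points, 0 h through 40 h.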

[17] = qHTS RealTime-Glo MT Cell Viability Assay in HEK293 cells - 32 hour (AID 1224868); also: nearly all actives have a fitted effect of over 50% in size; also: potency is read from the fitted curve at half-maximal effect
Procedure, shortened: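 Quantitative high-throughput screen of the Tox21 10K library in HEK293: cells and RealTime-Glo reagents plated together, compound added at 5 h, luminescence monitored through 40 h at 37 C.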

[18] = A CellTox Green Cytotoxicity Assay to monitor cytotoxicity in HEK293 cells - 0 hour (AID 1224869); also: nearly all actives have a fitted effect of over 50% in size
Procedure, shortened: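 Read-out: fluorescence of a cell-impermeant cyanine dye staining DNA of dead cells, proportional to cytotoxicity. HEK293, 600 cells/well with reagent, compound (23 nL DMSO) added after 5 h; reads at 0, 8, 16, 24, 32, 40 h.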

[19] = qHTS RealTime-Glo MT Cell Viability Assay in HepG2 cells - 40 hour (AID 1224870); also: nearly all actives have a fitted effect of over 50% in size
Procedure, shortened: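 HepG2 cells (600/well) mixed with RealTime-Glo MT reagent, settled 5 h at 37 C/5% CO2 before compound addition. Nonlytic NanoLuc luminescence from viable-cell prosubstrate reduction read repeatedly during 40 h treatment at 37 C.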

[20] = qHTS assay to identify small molecule agonists of the hypoxia (HIF-1) signaling pathway - cell viability counter screen (AID 1224844; calls by dose curve; also: nearly all actives have a fitted effect of over 50% in size; also: potency is read from the fitted curve at half-maximal effect)
Procedure, shortened: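 CellTiter-Glo luminescence read-out, 30 min RT, taken in the same wells as the beta-lactamase HRE reporter assay; HRE-bla ME-180 cells, 0.5% dialyzed FBS, 17 hr compound treatment at 37C, 5% CO2.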

Thyrotropin receptor (Homo sapiens), sequence (P16473 whole entry, looked up): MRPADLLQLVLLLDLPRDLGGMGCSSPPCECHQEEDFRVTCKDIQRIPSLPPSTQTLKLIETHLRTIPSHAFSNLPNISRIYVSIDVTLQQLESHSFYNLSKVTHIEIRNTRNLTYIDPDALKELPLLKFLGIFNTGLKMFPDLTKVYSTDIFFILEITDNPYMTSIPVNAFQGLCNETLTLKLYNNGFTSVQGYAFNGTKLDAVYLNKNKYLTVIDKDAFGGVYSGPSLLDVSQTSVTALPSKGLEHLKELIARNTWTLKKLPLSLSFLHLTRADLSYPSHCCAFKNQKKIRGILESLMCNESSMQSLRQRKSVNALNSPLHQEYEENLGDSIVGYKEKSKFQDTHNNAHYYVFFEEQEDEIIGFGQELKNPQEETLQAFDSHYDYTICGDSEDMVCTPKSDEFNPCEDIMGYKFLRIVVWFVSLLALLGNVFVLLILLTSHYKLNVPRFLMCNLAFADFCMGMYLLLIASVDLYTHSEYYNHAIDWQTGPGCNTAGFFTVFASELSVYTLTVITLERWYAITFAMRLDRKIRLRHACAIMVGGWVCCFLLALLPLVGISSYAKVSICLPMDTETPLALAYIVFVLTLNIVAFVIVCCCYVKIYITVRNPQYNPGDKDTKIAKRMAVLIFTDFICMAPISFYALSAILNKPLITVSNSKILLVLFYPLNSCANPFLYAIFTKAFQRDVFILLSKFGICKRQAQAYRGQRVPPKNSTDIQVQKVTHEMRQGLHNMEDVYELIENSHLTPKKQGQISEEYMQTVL
Nuclear receptor subfamily 1 group I member 3 (Homo sapiens), sequence (Q14994 whole entry, looked up): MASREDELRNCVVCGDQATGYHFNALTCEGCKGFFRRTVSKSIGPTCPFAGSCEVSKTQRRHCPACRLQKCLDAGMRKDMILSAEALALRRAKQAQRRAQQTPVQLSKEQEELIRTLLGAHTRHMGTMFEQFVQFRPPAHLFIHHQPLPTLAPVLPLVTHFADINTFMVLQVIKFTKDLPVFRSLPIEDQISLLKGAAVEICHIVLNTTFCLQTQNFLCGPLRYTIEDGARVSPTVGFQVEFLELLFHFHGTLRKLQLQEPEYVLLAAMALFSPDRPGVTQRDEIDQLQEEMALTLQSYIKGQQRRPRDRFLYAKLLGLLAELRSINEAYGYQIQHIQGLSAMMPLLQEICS
Luciferin 4-monooxygenase (Photinus pyralis), sequence (P08659 whole entry, looked up): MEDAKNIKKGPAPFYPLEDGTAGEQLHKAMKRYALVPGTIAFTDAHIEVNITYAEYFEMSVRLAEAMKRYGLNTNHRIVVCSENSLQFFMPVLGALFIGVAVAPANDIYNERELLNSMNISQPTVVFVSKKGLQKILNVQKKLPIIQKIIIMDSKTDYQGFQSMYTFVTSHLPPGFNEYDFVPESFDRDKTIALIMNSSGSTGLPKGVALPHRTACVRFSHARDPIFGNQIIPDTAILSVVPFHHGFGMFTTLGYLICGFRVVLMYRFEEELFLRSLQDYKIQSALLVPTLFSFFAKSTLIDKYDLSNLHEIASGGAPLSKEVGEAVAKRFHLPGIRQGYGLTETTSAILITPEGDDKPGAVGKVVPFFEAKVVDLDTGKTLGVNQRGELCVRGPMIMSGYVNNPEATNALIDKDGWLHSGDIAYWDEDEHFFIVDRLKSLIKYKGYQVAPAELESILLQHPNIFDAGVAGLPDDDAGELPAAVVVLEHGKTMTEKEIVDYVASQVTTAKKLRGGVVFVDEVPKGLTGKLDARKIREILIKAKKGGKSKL

With OCC(CO)N[C@H]1C[C@](O)(CO)[C@@H](O)[C@H](O)[C@H]1O the Potency [1] was “inactive”, the Potency [2] was “inactive” and the Potency [3] was “inactive”. For the same compound, the Potency [4] was “inactive”, the Potency [5] was “inactive” and the Potency [6] was “inactive”. For the same compound, the Potency [7] was “inactive”, the Potency [8] was “inactive” and the Potency [9] was “inactive”. For the same compound, the Potency [10] was “inactive”, the Potency [11] was “inactive” and the Potency [12] was “inactive”. For the same compound, the Potency [13] was “inactive”, the Potency [14] was “inactive” and the activity change, positive = activation ([15]; at 42.5 µM (top of the series)) was 2.44% (inactive). For the same compound, the Potency [16] was “inactive”, the Potency [17] was “inactive” and the Potency [18] was “inactive”. The Potency [19] was “inactive”.

With CCOc1ccccc1C(N)=O the Potency [1] was “inactive”, the Potency [2] was “inactive” and the Potency [3] was “inactive”. For the same compound, the Potency [4] was “inactive”, the Potency [5] was “inactive” and the Potency [6] was “inactive”. For the same compound, the Potency [7] was “inactive”, the Potency [10] was “inactive” and the Potency [20] was “inactive”. The Potency [11] was “inactive”, the Potency [12] was “inactive” and the Potency [16] was “inactive”. For the same compound, the Potency [17] was “inactive”, the Potency [18] was “inactive” and the Potency [19] was “inactive”.

In the case of O=C1CC2(CCCC2)CC(=O)N1CCCCN1CCN(c2ncccn2)CC1, the Potency [1] is reported as “inactive”, the Potency [2] is reported as “inactive” and the Potency [3] is reported as “inactive”. The Potency [4] was “inactive”, the Potency [5] was “inactive” and the Potency [6] was “inactive”. The Potency [7] was “inactive”, the Potency [8] was 19.3 µM (active) and inactive and the Potency [9] was “inactive”. The Potency [10] was “inactive”, the Potency [20] was 4.36 µM (active) and inactive and the Potency [11] was “inactive”. The Potency [13] was “inactive”, the Potency [14] was 30.6 µM (active) and inactive and the activity change, positive = activation ([15]; at 42.5 µM (top of the series)) was -12.4% (inactive). For the same compound, the activity change, positive = activation ([15]; at 92.4 µM (top of the series)) was -47% (inactive), the Potency [17] was 43.6 µM (active) and inactive and the Potency [18] was “inactive”. The Potency [19] was “inactive”.

With O=C(Cl)c1cccc(C(=O)Cl)c1 the Potency [1] was “inactive”, the Potency [2] was “inactive” and the Potency [3] was “inactive”. The Potency [4] was “inactive”, the Potency [5] was “inactive” and the Potency [6] was “inactive”. The Potency [7] was “inactive”, the Potency [10] was “inactive” and the Potency [20] was “inactive”. The Potency [11] was “inactive”, the Potency [12] was “inactive” and the Potency [13] was “inactive”. The Potency [17] was “inactive”, the Potency [18] was “inactive” and the Potency [19] was “inactive”.

For NC(N)=NC(=O)Cc1c(Cl)cccc1Cl, the Potency [1] was “inactive”, the Potency [2] was “inactive” and the Potency [3] was “inactive”. For the same compound, the Potency [4] was “inactive”, the Potency [5] was “inactive” and the Potency [6] was “inactive”. The Potency [7] was “inactive”, the Potency [8] was “inactive” and the Potency [9] was “inactive”. For the same compound, the Potency [10] was “inactive”, the Potency [20] was “inactive” and the Potency [11] was “inactive”. For the same compound, the Potency [13] was “inactive”, the Potency [14] was “inactive” and the activity change, positive = activation ([15]; at 42.5 µM (top of the series)) was -1.99% (inactive). For the same compound, the Potency [16] was “inactive”, the Potency [17] was “inactive” and the Potency [18] was “inactive”. For the same compound, the Potency [19] was “inactive”.

In the case of CNC1(C)C2CCC(C2)C1(C)C (stereo unspecified), the Potency [1] is reported as “inactive”, the Potency [2] is reported as “inactive” and the Potency [3] is reported as “inactive”. The Potency [4] was “inactive”, the Potency [5] was “inactive” and the Potency [6] was “inactive”. For the same compound, the Potency [7] was “inactive”, the Potency [8] was “inactive” and the Potency [9] was “inactive”. The Potency [10] was “inactive”, the Potency [20] was “inactive” and the Potency [11] was “inactive”. For the same compound, the Potency [13] was “inactive”, the Potency [14] was “inactive” and the activity change, positive = activation ([15]; at 42.5 µM (top of the series)) was 0.179% (inactive). The Potency [16] was “inactive”, the Potency [17] was “inactive” and the Potency [18] was “inactive”. For the same compound, the Potency [19] was “inactive”.

Source: PubChem BioAssay (Tox21)
